Experimental data from PMC4081100, “A DNA-binding-site landscape and regulatory network analysis for NAC transcription factors in Arabidopsis thaliana”.

What was measured:
Experiment in all cases: universal protein binding microarray (PBM); transcription factors of Arabidopsis thaliana; high values mean tight binding
Conditions in all cases: protein: recombinant; tags: GST; chain copies: 2; dsDNA, one strand shown
[1] = biological target: T1, GST-ANAC092(1-176) (Arabidopsis thaliana, UniProt Q9FKA0 1-176)
T1 sequence: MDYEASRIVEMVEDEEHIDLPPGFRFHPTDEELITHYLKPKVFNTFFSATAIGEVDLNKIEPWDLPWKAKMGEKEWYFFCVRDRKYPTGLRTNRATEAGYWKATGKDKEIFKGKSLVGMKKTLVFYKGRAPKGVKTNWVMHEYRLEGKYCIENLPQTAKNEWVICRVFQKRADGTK
How it was run: (§1)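 GST-tagged proteins (NAC-domain, full-length or DNA-binding-domain) were induced in cells, with zinc acetate supplied for zinc-finger proteins, then purified on glutathione–Sepharose 4B. Each was tested in duplicate at 200 to 500 nM final on custom all-10-mer Agilent 4 × 180K arrays rendered double-stranded by primer extension. The binding value is the normalised enrichment score (E-score) across gapped and ungapped 8-mers.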

[2] = biological target: GST-NTL6(1-168) (Arabidopsis thaliana, UniProt Q9SCK6 1-168)
How it was run: as §1

[3] = biological target: T2, GST-ANAC019 NAC domain (Arabidopsis thaliana, UniProt Q9C932 14-162)
T2 sequence: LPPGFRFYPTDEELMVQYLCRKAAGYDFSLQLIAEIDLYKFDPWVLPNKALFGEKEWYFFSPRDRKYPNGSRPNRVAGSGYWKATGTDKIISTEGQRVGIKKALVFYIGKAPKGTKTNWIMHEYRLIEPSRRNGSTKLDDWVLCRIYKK
How it was run: as §1

[4] = biological target: T3, GST-ANAC055(1-171) (Arabidopsis thaliana, UniProt Q9LDY8 1-171)
T3 sequence: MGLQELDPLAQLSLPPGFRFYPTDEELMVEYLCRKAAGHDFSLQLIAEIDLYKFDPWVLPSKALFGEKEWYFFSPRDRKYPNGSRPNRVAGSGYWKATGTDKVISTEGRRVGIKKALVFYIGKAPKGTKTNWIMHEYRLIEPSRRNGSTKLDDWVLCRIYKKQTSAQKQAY
How it was run: as §1

[5] = biological target: T4, GST-ATAF1 NAC domain (Arabidopsis thaliana, UniProt Q39013 7-158)
T4 sequence: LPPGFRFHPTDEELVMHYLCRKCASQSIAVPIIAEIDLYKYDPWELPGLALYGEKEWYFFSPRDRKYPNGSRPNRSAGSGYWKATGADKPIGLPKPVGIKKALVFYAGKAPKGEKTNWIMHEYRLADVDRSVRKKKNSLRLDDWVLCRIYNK
How it was run: as §1

[6] = biological target: T5, GST-ANAC092(1-285) full length (Arabidopsis thaliana, UniProt Q9FKA0 1-285)
T5 sequence: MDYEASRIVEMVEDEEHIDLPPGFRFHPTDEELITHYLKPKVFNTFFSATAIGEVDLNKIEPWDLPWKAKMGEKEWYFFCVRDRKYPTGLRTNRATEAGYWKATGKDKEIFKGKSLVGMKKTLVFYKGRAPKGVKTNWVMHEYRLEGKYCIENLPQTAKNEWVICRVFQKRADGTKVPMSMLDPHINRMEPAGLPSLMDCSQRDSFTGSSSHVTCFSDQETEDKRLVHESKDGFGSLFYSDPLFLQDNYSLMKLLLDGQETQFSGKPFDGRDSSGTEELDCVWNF
How it was run: as §1

[7] = biological target: T6, GST-NAP(1-166) (Arabidopsis thaliana, UniProt O49255 1-166)
T6 sequence: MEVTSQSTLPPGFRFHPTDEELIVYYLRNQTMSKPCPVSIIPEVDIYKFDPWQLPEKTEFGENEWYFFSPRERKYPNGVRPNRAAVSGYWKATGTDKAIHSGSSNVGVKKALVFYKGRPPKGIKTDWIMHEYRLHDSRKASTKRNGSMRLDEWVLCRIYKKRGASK
How it was run: as §1

[8] = biological target: T7, GST-NST2(1-184) (Arabidopsis thaliana, UniProt Q9M274 1-184)
T7 sequence: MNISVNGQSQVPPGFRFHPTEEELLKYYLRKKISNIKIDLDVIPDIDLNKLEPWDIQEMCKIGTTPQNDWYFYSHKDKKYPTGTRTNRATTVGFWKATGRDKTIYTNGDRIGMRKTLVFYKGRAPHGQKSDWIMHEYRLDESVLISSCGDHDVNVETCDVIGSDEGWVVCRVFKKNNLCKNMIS
How it was run: as §1

[9] = biological target: T8, GST-NTL8 NAC domain (Arabidopsis thaliana, UniProt Q9XIN7 14-156)
T8 sequence: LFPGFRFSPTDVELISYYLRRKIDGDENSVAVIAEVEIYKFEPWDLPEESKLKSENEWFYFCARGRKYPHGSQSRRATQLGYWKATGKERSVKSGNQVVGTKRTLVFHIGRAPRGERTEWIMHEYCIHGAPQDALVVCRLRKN
How it was run: as §1

[10] = biological target: T9, GST-SND1(1-203) (Arabidopsis thaliana, UniProt Q9LPI7 1-203)
T9 sequence: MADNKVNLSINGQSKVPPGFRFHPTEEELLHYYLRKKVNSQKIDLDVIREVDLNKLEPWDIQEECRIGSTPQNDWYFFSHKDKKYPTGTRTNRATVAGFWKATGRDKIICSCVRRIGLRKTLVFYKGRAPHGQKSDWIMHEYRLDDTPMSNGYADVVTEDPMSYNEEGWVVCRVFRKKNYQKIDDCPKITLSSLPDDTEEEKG
How it was run: as §1

[11] = biological target: T10, GST-VND3 NAC domain (Arabidopsis thaliana, UniProt Q9FH59 12-162)
T10 sequence: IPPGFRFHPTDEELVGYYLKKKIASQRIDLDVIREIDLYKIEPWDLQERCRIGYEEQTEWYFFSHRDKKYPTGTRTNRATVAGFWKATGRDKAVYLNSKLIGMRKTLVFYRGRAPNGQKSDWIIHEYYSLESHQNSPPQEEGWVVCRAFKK
How it was run: as §1

[12] = biological target: T11, GST-VND7 NAC domain (Arabidopsis thaliana, UniProt Q9C8W9 9-158)
T11 sequence: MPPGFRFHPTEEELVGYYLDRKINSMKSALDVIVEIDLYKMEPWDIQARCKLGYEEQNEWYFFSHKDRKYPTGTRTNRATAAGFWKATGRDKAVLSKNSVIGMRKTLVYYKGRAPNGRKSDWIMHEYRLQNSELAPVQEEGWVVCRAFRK
How it was run: as §1

Sequence of GST-NTL6(1-168) (Q9SCK6 1-168): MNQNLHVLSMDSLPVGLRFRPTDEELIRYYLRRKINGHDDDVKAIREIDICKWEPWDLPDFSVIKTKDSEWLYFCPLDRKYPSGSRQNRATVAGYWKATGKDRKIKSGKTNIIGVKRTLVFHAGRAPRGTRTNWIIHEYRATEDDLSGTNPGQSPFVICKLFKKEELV

Sequence | binding signal [1] [E-score] | binding signal [2] [E-score] | binding signal [3] [E-score] | binding signal [4] [E-score] | binding signal [5] [E-score] | binding signal [6] [E-score] | binding signal [7] [E-score] | binding signal [8] [E-score] | binding signal [9] [E-score] | binding signal [10] [E-score] | binding signal [11] [E-score] | binding signal [12] [E-score]
ATTCCGTA | 0.209 | 0.17 | 0.456 | 0.385 | 0.308 | 0.342 | 0.381 | 0.194 | 0.0978 | 0.239 | 0.434 | 0.374
CCACGCAA | 0.472 | 0.116 | 0.383 | 0.363 | 0.235 | 0.474 | 0.305 | 0.348 | 0.0836 | 0.41 | 0.354 | 0.337
ACGCAACA | 0.473 | 0.0917 | 0.408 | 0.35 | 0.292 | 0.484 | 0.399 | 0.4 | 0.0984 | 0.467 | 0.347 | 0.406
CACGGAAG | 0.372 | 0.0727 | 0.471 | 0.435 | 0.343 | 0.403 | 0.367 | 0.12 | 0.129 | 0.164 | 0.435 | 0.428
CGTTTCCC | 0.244 | 0.14 | 0.176 | 0.176 | 0.108 | 0.274 | 0.28 | 0.0635 | 0.422 | 0.265 | 0.179 | 0.186
GTTCCTTA | 0.136 | 0.458 | 0.141 | 0.0564 | 0.151 | 0.237 | 0.117 | 0.139 | 0.329 | 0.376 | 0.249 | 0.147
ATTCCTTA | 0.103 | 0.486 | 0.0942 | 0.114 | 0.126 | 0.115 | – | 0.224 | 0.237 | 0.306 | 0.0907 | 0.064
GTACGCAA | 0.482 | 0.121 | 0.445 | 0.411 | 0.407 | 0.487 | 0.456 | 0.394 | 0.0545 | 0.47 | 0.413 | 0.437
TACGCCAA | 0.413 | 0.0645 | 0.0981 | 0.172 | 0.309 | 0.439 | – | 0.251 | 0.0846 | 0.454 | 0.171 | 0.244
GTTACTTA | 0.306 | 0.461 | 0.0988 | 0.117 | 0.256 | 0.374 | 0.113 | 0.25 | 0.286 | 0.41 | 0.263 | 0.248
CTAGGAAA | 0.146 | 0.188 | 0.18 | 0.214 | 0.167 | 0.0932 | – | 0.187 | 0.425 | 0.145 | 0.219 | 0.13
AATTCCGT | 0.274 | 0.169 | 0.456 | 0.429 | 0.358 | 0.247 | 0.379 | 0.179 | 0.105 | 0.122 | 0.414 | 0.382
TACGTAAA | 0.427 | 0.095 | 0.43 | 0.384 | 0.377 | 0.444 | 0.399 | 0.261 | 0.172 | 0.43 | 0.421 | 0.43
ACGTTACT | 0.435 | 0.0863 | 0.287 | 0.155 | 0.282 | 0.439 | 0.249 | 0.268 | 0.233 | 0.434 | 0.259 | 0.326
CACGCAAA | 0.487 | 0.107 | 0.421 | 0.348 | 0.292 | 0.486 | 0.385 | 0.389 | 0.0878 | 0.426 | 0.396 | 0.419
GTTAAGTA | 0.119 | 0.45 | 0.171 | 0.0947 | 0.218 | 0.123 | – | 0.148 | 0.228 | 0.202 | 0.245 | 0.0716
ACTTAACC | 0.197 | 0.402 | 0.17 | 0.115 | 0.132 | 0.186 | – | 0.164 | 0.243 | 0.221 | 0.203 | 0.209
